# Reference: PubChem BioAssay (EPA / NIEHS)
# The source made the active and inactive calls. The calls were made as follows: active = hit-call score of the fitted dose curve at least 0.9, where 1 is the maximum; inactive = score below 0.9.
# Key:
# [1] = read-out: TIMP metallopeptidase inhibitor 1 (TIMP1), TIMP1 (gene 7076); assay: BSK_hDFCGF_TIMP1: BioMAP Diversity Plus: hDFCGF Assay for TIMP metallopeptidase inhibitor 1 (TIMP1) Biomarker Activity (AID 2283062); conditions: primary human foreskin fibroblasts; actives raise or lower the signal
# Procedure, shortened: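 Human skin fibroblasts (primary), hDFCGF system; compound exposure 24 h; TIMP-1 by ELISA; bidirectional fit vs DMSO negative control; overt cytotoxicity by SRB in parallel wells.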
# [2] = read-out: Monokine induced gamma interferon (MIG), CXCL9 (gene 4283); assay: BSK_hDFCGF_MIG: BioMAP Diversity Plus: hDFCGF Assay for Monokine induced gamma interferon (MIG) Biomarker Activity (AID 2283063); conditions: primary human foreskin fibroblasts; actives raise or lower the signal
# Procedure, shortened: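 Chemicals were added to primary human foreskin fibroblast cultures, which were sampled 24 h later. MIG levels were then quantified by ELISA and responses fitted in both directions relative to DMSO.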
# [3] = read-out: Matrix Metallopeptidase 1 (MMP1), MMP1 (gene 4312); assay: BSK_hDFCGF_MMP1: BioMAP Diversity Plus: hDFCGF Assay for Matrix Metallopeptidase 1 (MMP1) Biomarker Activity (AID 2283064); conditions: primary human foreskin fibroblasts; actives raise or lower the signal
# Procedure, shortened: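 Human foreskin fibroblasts exposed to chemical for 24 h; MMP1 detected by ELISA, with DMSO as baseline for bidirectional fitting.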
# [4] = read-out: Vascular cell adhesion molecule 1 (VCAM1), VCAM1 (gene 7412); assay: BSK_hDFCGF_VCAM1: BioMAP Diversity Plus: hDFCGF Assay for Vascular cell adhesion molecule 1 (VCAM1) Biomarker Activity (AID 2283065); conditions: primary human foreskin fibroblasts; actives raise or lower the signal
# Procedure, shortened: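 Human foreskin fibroblast primary cells, chemical exposure 24 h; VCAM-1 by ELISA; bidirectional fit, DMSO = negative control/baseline.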
# [5] = read-out: Plasminogen activator inhibitor-1 (PAI1), SERPINE1 (gene 5054); assay: BSK_hDFCGF_PAI1: BioMAP Diversity Plus: hDFCGF Assay for Plasminogen activator inhibitor-1 (PAI1) Biomarker Activity (AID 2283066); conditions: primary human foreskin fibroblasts; actives raise or lower the signal
# Procedure, shortened: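 Fibroblasts from human foreskin were treated with test chemical. After 24 h, PAI-1 was measured by ELISA. Activity was fitted in both directions relative to DMSO.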
# [6] = read-out: Intercellular Adhesion Molecule 1 (ICAM1), ICAM1 (gene 3383); assay: BSK_KF3CT_ICAM1: BioMAP Diversity Plus: KF3CT Assay for Intercellular Adhesion Molecule 1 (ICAM1) Biomarker Activity (AID 2283067); conditions: primary human keratinocytes with fibroblasts; actives raise or lower the signal
# Procedure, shortened: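 ICAM-1 levels are measured by ELISA 24 h after dosing a primary human co-culture of keratinocytes and foreskin fibroblasts. Activity in either direction is fitted relative to DMSO vehicle.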
# [7] = read-out: Interferon-gamma inducible Protein 10 (IP10), CXCL10 (gene 3627); assay: BSK_KF3CT_IP10: BioMAP Diversity Plus: KF3CT Assay for Interferon-gamma inducible Protein 10 (IP10) Biomarker Activity (AID 2283068); conditions: primary human keratinocytes with fibroblasts; actives raise or lower the signal
# Procedure, shortened: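 In a primary skin co-culture of keratinocytes and fibroblasts, IP-10 is quantified by ELISA at 24 h after dosing. SRB staining of parallel wells monitors overt toxicity. Curves are fitted both directions against DMSO.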
# [8] = BSK_KF3CT_SRB: Viability Assessment in the BioMAP Diversity Plus: KF3CT Assay (AID 2283069); conditions: primary human keratinocytes with fibroblasts;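 also: read 24 h after compound addition; fitted for both signal gain and loss against DMSO baseline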
# Procedure, shortened: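 Overt cytotoxicity is assessed as total protein by sulforhodamine B staining in parallel human skin co-cultures at 24 h after dosing. DMSO serves as negative control and baseline.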
# [9] = read-out: Interleukin-1 alpha (IL1a), IL1A (gene 3552); assay: BSK_KF3CT_IL1a: BioMAP Diversity Plus: KF3CT Assay for Interleukin-1 alpha (IL1a) Biomarker Activity (AID 2283070); conditions: primary human keratinocytes with fibroblasts; actives raise or lower the signal
# Procedure, shortened: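 Readout is IL-1a level by ELISA, compared bidirectionally with DMSO as baseline. Cells: human keratinocytes co-cultured with foreskin fibroblasts, harvested 24 h post-dose.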
# [10] = read-out: TIMP metallopeptidase inhibitor 2 (TIMP2), TIMP2 (gene 7077); assay: BSK_KF3CT_TIMP2: BioMAP Diversity Plus: KF3CT Assay for TIMP metallopeptidase inhibitor 2 (TIMP2) Biomarker Activity (AID 2283071); conditions: primary human keratinocytes with fibroblasts; actives raise or lower the signal
# Procedure, shortened: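 Chemicals were dosed onto human skin primary co-cultures of keratinocytes and foreskin fibroblasts, and TIMP-2 was measured by ELISA after 24 hours. Activity in either direction was fitted relative to DMSO.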
# [11] = read-out: Transforming growth factor beta 1 (TGFb1), TGFB1 (gene 7040); assay: BSK_KF3CT_TGFb1: BioMAP Diversity Plus: KF3CT Assay for Transforming growth factor beta 1 (TGFb1) Biomarker Activity (AID 2283072); conditions: primary human keratinocytes with fibroblasts; actives raise or lower the signal
# Procedure, shortened: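 KF3CT co-culture (keratinocytes + fibroblasts), 24 h exposure → TGF-b1 ELISA → bidirectional fit, DMSO = baseline. Parallel SRB total-protein staining (0.1% SRB, 10% TCA fixation, 560 nm) for cytotoxicity.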
# [12] = read-out: C-C motif chemokine 2 (Homo sapiens) (UniProt P13500); assay: BSK_KF3CT_MCP1: BioMAP Diversity Plus: KF3CT Assay for Monocyte Chemoattractant Protein 1 (MCP1/CCL2) Biomarker Activity (AID 2283073); conditions: primary human keratinocytes with fibroblasts; actives raise or lower the signal
# Procedure, shortened: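 ELISA readout of MCP-1 after 24 h chemical dosing of a human skin primary co-culture of keratinocytes and foreskin fibroblasts. Activity was fitted in both directions against DMSO.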
# [13] = read-out: Matrix Metallopeptidase 9 (MMP9), MMP9 (gene 4318); assay: BSK_KF3CT_MMP9: BioMAP Diversity Plus: KF3CT Assay for Matrix Metallopeptidase 9 (MMP9) Biomarker Activity (AID 2283074); conditions: primary human keratinocytes with fibroblasts; actives raise or lower the signal;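 as to AC50: MMP9 protein level quantified by ELISA in the co-culture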
# Procedure, shortened: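 Values come from bidirectional fitting relative to DMSO of MMP-9 levels, which were measured by ELISA. Measurements were taken 24 h after chemical dosing of a keratinocyte and foreskin fibroblast co-culture.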
# [14] = read-out: urokinase plasminogen activator (uPA), PLAU (gene 5328); assay: BSK_KF3CT_uPA: BioMAP Diversity Plus: KF3CT Assay for urokinase plasminogen activator (uPA) Biomarker Activity (AID 2283075); conditions: primary human keratinocytes with fibroblasts; actives raise or lower the signal
# Procedure, shortened: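 Values derive from bidirectional fitting against DMSO controls. Keratinocyte/foreskin fibroblast co-cultures received chemical; 24 h later uPA was detected by ELISA, with SRB total-protein staining in parallel wells for overt cytotoxicity.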
# [15] = read-out: CD40, CD40 (gene 958); assay: BSK_LPS_CD40: BioMAP Diversity Plus: LPS Assay for CD40 Biomarker Activity (AID 2283076); conditions: primary human HUVEC with PBMC; actives raise or lower the signal
# Procedure, shortened: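 Cells were dosed, incubated 24 h, then assayed for CD40 by ELISA. Gain or loss of signal was analysed relative to DMSO controls. The culture paired human umbilical vein endothelium with peripheral blood mononuclear cells.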
# [16] = read-out: E-selectin (Homo sapiens) (UniProt P16581); assay: BSK_LPS_Eselectin: BioMAP Diversity Plus: LPS Assay for Eselectin Biomarker Activity (AID 2283077); conditions: primary human HUVEC with PBMC; actives raise or lower the signal
# Procedure, shortened: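 Primary human vascular co-culture (endothelium plus PBMC) was dosed with chemical, then E-selectin quantified by ELISA at 24 h. Endpoint values derive from bidirectional curve fitting relative to DMSO.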
# [17] = BSK_LPS_SRB: Viability Assessment in the BioMAP Diversity Plus: LPS Assay (AID 2283079); conditions: primary human HUVEC with PBMC;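 also: total protein by sulforhodamine B absorbance as a cytotoxicity measure; measured one day after compound addition; fitted in both directions against DMSO so loss or gain of signal counts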
# Procedure, shortened: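 Readout is SRB absorbance at 560 nm (0.1% stain, TCA-fixed parallel cultures) as a total-protein cytotoxicity measure. Cells: primary human umbilical vein endothelium plus peripheral blood mononuclear cells, 24 h after chemical exposure; DMSO served as baseline.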
# [18] = read-out: Interleukin-1 alpha (IL1a), IL1A (gene 3552); assay: BSK_LPS_IL1a: BioMAP Diversity Plus: LPS Assay for Interleukin-1 alpha (IL1a) Biomarker Activity (AID 2283080); conditions: primary human HUVEC with PBMC; actives raise or lower the signal
# Procedure, shortened: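 ELISA read-out of IL-1 alpha from a human primary vascular co-culture (endothelium plus PBMC) under LPS, sampled 24 hours post-dosing. Activity was fitted in both directions relative to DMSO controls.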
# [19] = read-out: Monocyte Chemoattractant Protein-1 (MCP1), CCL2 (gene 6347); assay: BSK_LPS_MCP1: BioMAP Diversity Plus: LPS Assay for Monocyte Chemoattractant Protein-1 (MCP1) Biomarker Activity (AID 2283081); conditions: primary human HUVEC with PBMC; actives raise or lower the signal;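 as to AC50: secreted MCP-1 protein quantified by ELISA in culture supernatant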
# Procedure, shortened: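 Human endothelial–PBMC co-cultures were dosed with chemical, then LPS-driven MCP-1 levels were quantified by ELISA at 24 h. Activity in either direction was fitted versus DMSO negative control.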
# [20] = read-out: Interleukin-8 (IL8), CXCL8 (gene 3576); assay: BSK_LPS_IL8: BioMAP Diversity Plus: LPS Assay for Interleukin-8 (IL8) Biomarker Activity (AID 2283078); conditions: primary human HUVEC with PBMC; actives raise or lower the signal
# Procedure, shortened: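 Readout is IL-8 by ELISA, taken 24 h after compounds were added to LPS-stimulated endothelial/PBMC co-cultures. Both increases and decreases relative to DMSO control were scored through bidirectional fitting.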
# Chain of E-selectin (Homo sapiens) (P16581 whole entry, looked up): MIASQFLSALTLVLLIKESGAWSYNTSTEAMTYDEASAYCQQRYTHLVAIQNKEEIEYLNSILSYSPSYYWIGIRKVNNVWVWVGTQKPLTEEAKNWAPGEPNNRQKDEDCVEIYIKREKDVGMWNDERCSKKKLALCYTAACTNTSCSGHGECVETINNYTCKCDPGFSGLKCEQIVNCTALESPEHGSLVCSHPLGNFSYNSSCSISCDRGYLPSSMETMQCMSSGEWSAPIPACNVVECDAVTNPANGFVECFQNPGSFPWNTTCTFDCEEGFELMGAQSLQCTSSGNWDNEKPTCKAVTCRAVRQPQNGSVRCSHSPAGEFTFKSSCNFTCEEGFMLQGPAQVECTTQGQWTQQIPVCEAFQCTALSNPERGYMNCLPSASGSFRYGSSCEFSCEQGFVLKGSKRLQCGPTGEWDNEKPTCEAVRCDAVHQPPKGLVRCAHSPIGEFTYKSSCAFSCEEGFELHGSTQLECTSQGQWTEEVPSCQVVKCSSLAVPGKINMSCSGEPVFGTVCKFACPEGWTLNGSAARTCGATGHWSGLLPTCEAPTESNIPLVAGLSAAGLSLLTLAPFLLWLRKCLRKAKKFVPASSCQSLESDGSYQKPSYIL
compound,measurement,setting,value
O=C=NC1CCC(CC2CCC(N=C=O)CC2)CC1 (stereo not drawn),outcome,[1],inactive
same,outcome,[2],inactive
same,outcome,[3],inactive
same,outcome,[4],inactive
same,AC50,[5],25.6 µM (active)
same,outcome,[6],inactive
same,outcome,[7],inactive
same,outcome,[8],inactive
same,outcome,[9],inactive
same,outcome,[10],inactive
same,outcome,[11],inactive
same,outcome,[12],inactive
same,outcome,[13],inactive
same,AC50,[14],0.016 µM (active)
same,outcome,[15],inactive
same,outcome,[16],inactive
same,outcome,[17],inactive
same,outcome,[18],inactive
same,outcome,[19],inactive
CCCCC/C=C/C=C/C=O,AC50,[1],12.7 µM (active)
same,AC50,[2],25.1 µM (active)
same,AC50,[3],20 µM (active)
same,AC50,[5],8.82 µM (active)
same,AC50,[6],29.3 µM (active)
same,AC50,[7],29.4 µM (active)
same,AC50,[8],32.6 µM (active)
same,AC50,[9],29.5 µM (active)
same,AC50,[10],24.3 µM (active)
same,AC50,[11],9.27 µM (active)
same,AC50,[12],32.5 µM (active)
same,AC50,[13],26.8 µM (active)
same,AC50,[14],31.4 µM (active)
same,AC50,[15],20 µM (active)
same,AC50,[16],34.1 µM (active)
same,AC50,[20],32.6 µM (active)
same,AC50,[17],29.7 µM (active)
same,AC50,[18],29.2 µM (active)
same,AC50,[19],33.5 µM (active)
CC(C)c1ccc(C(C)C)cc1,outcome,[1],inactive
same,outcome,[2],inactive
same,outcome,[3],inactive
same,outcome,[4],inactive
same,AC50,[5],36.2 µM (active)
same,outcome,[6],inactive
same,outcome,[7],inactive
same,outcome,[8],inactive
same,outcome,[9],inactive
same,AC50,[10],31.8 µM (active)
same,outcome,[11],inactive
same,outcome,[12],inactive
same,outcome,[13],inactive
same,outcome,[14],inactive
same,outcome,[15],inactive
same,AC50,[16],32.1 µM (active)
same,outcome,[17],inactive
same,outcome,[18],inactive
same,outcome,[19],inactive
c1ccc2c(c1)c1cccc3ccc4cccc2c4c31,outcome,[1],inactive
same,outcome,[2],inactive
same,outcome,[3],inactive
same,outcome,[4],inactive
same,outcome,[5],inactive
same,outcome,[6],inactive
same,outcome,[7],inactive
same,outcome,[8],inactive
same,AC50,[9],0.016 µM (active)
same,outcome,[10],inactive
same,AC50,[11],0.0518 µM (active)
same,outcome,[12],inactive
same,outcome,[13],inactive
same,AC50,[14],0.0439 µM (active)
same,outcome,[15],inactive
same,outcome,[16],inactive
same,outcome,[17],inactive
same,outcome,[18],inactive
same,outcome,[19],inactive
BrC1CCC(Br)C(Br)CCC(Br)C(Br)CCC1Br (stereo not drawn),outcome,[1],inactive
same,outcome,[2],inactive
same,outcome,[3],inactive
same,AC50,[5],1.37 µM (active)
same,outcome,[6],inactive
same,AC50,[7],4.53 µM (active)
same,outcome,[8],inactive
same,outcome,[9],inactive
same,AC50,[10],1.53 µM (active)
same,outcome,[11],inactive
same,outcome,[12],inactive
same,AC50,[13],4.72 µM (active)
same,AC50,[14],4.69 µM (active)
same,AC50,[15],4.57 µM (active)
same,outcome,[16],inactive
same,AC50,[17],4.63 µM (active)
same,AC50,[18],4.58 µM (active)
same,outcome,[19],inactive
O=P(c1ccccc1)(c1ccccc1)c1ccccc1,outcome,[1],inactive
same,outcome,[2],inactive
same,outcome,[3],inactive
same,outcome,[4],inactive
same,outcome,[5],inactive
same,outcome,[6],inactive
same,outcome,[7],inactive
same,outcome,[8],inactive
same,outcome,[9],inactive
same,outcome,[10],inactive
same,outcome,[11],inactive
same,outcome,[12],inactive
same,outcome,[13],inactive
same,outcome,[14],inactive
same,outcome,[15],inactive
same,outcome,[16],inactive
same,outcome,[17],inactive
same,outcome,[18],inactive
same,outcome,[19],inactive
